Source: the supplement of paper PMC10849652
Of roughly 8,800 targets only a part is listed; those with a hit were picked by preference. About 0.5% of all pairs of compound and target were hits. A number with no mark means an inactive call.

Experiments:
Experiment in all cases: log2 fold change, soluble protein after heating vs DMSO (PISA); higher = thermal stabilisation; K562 lysate, 10 uM; active = over 0.2 and 3.5 SD of the protein, either way, in both replicates (recomputed)
erlotinib = compound: C#Cc1cccc(Nc2ncnc3cc(OCCOC)c(OCCOC)cc23)c1 [erlotinib]
Procedure, shortened: (§1)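 Values give the log-two fold change in thermal stability against solvent controls, from duplicates. Crude K562 extract at 1 mg/mL protein, made by dounce homogenisation in PBS pH 7.4 with 1 mM MgCl2, was treated with 10 μM compound for 30 min. After 3 min heating across 48°C-58°C, aliquots were pooled, adjusted to 0.5% NP-40 at 4°C and centrifuged at 21,000xg for 90 min. The supernatant was measured by TMTpro 16plex LC-MS/MS with channel sums equalised.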

[1] = compound: C/C(=N\NC(=O)C1=CC(=CC=C1)S(=O)(=O)N2CCOCC2)/C3=C(C=CC(=C3)Cl)O
Procedure, shortened: as §1

[2] = compound: C1=CC(=CC=C1C2=NC3=C(N2)C=C(C=C3)C(=O)N)OC4=CC=C(C=C4)Cl
Procedure, shortened: as §1

[3] = compound: C1=CC2=C(C=CC(=C2)/C=C\3/C(=O)NC(=NCC4=CC=CS4)S3)N=C1
Procedure, shortened: as §1

[4] = compound: C1=CC=C(C=C1)C2=NC(=C(N2)C3=CC=NC=C3)C4=CC(=C(C=C4)Cl)O
Procedure, shortened: as §1

[5] = compound: C1=CC=C2C(=C1)C3=NNC4=CC=CC(=C43)C2=O
Procedure, shortened: as §1

[6] = compound: C1CCN(C1)C(=O)NC2=CC=CC(=C2)NC3=NC=C(C(=N3)NCCC4=CN=CN4)Br
Procedure, shortened: as §1

[7] = compound: C1CN(CCC1(CC2=CC=C(C=C2)Cl)N)C3=NC=NC4=C3C=CN4
Procedure, shortened: as §1

IRAK-1-4 Inhibitor I = compound: C1COCCN1CCN2C3=CC=CC=C3N=C2NC(=O)C4=CC(=CC=C4)[N+](=O)[O-] [IRAK-1-4 Inhibitor I]
Procedure, shortened: as §1

[8] = compound: CC(=O)c1cnc2ccc(-c3cc(Cl)c(O)c(Cl)c3)nc2c1N[C@H]1CC[C@H](CN(C)C)CC1
Procedure, shortened: as §1

ralimetinib = compound: CC(C)(C)Cn1c(N)nc2ccc(-c3[nH]c(C(C)(C)C)nc3-c3ccc(F)cc3)nc21 [ralimetinib]
Procedure, shortened: as §1

[9] = compound: CC(C)(O)CC(=O)NCCn1ccc2ncnc(Nc3ccc(Oc4cccc(C(F)(F)F)c4)c(Cl)c3)c21
Procedure, shortened: as §1

[10] = compound: CC(C)C1=C2N=C(C=C(N2N=C1)NCC3=CC=CC=C3)NCCCCCCN
Procedure, shortened: as §1

[11] = compound: CC1=C(C(CC(=O)N1)C2=CC=C(C=C2)C(F)(F)F)C(=O)NC3=C(C=C4C(=C3)C=NN4)F
Procedure, shortened: as §1

[12] = compound: CC1=C(C2=C(C=C1)C(=O)C3=CC=CC=C3N2CCCN)C
Procedure, shortened: as §1

[13] = compound: CC1=C(C=C(C=C1)NC(=O)C2=CC(=CC=C2)C(C)(C)C#N)NC3=CC4=C(C=C3)N=CN(C4=O)C
Procedure, shortened: as §1

[14] = compound: CC1=C(C=C(C=C1)NC(=O)C2=CC(=CC=C2)N(C)C)NC(=O)C3=CC=C(C=C3)O
Procedure, shortened: as §1

[15] = compound: CC1=CC=C(C=C1)SC2=C3C=C(SC3=CN=C2)C(=O)N
Procedure, shortened: as §1

[16] = compound: C1=CC2=NC=CN=C2C=C1/C=C/3\C(=O)NC(=O)S3
Procedure, shortened: as §1

ibrutinib = compound: C=CC(=O)N1CCC[C@@H](n2nc(-c3ccc(Oc4ccccc4)cc3)c3c(N)ncnc32)C1 [ibrutinib]
Procedure, shortened: as §1

Chain of UniProt Q6ZWL3 (Q6ZWL3 whole entry, looked up): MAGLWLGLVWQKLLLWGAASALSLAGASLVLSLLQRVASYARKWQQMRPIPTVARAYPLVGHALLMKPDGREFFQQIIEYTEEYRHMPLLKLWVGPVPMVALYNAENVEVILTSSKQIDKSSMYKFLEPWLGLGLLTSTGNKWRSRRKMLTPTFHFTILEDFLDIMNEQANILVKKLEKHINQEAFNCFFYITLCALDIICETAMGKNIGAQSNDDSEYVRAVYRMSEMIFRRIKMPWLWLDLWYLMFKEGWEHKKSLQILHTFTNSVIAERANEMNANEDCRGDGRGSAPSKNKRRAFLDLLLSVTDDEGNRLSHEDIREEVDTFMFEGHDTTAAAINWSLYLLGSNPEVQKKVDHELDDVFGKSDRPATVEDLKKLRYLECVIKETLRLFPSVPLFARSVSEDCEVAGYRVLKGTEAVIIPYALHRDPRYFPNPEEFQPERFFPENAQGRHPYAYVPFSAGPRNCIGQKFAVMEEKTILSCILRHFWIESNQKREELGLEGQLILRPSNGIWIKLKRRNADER
Chain of UniProt P57737 (P57737 whole entry, looked up): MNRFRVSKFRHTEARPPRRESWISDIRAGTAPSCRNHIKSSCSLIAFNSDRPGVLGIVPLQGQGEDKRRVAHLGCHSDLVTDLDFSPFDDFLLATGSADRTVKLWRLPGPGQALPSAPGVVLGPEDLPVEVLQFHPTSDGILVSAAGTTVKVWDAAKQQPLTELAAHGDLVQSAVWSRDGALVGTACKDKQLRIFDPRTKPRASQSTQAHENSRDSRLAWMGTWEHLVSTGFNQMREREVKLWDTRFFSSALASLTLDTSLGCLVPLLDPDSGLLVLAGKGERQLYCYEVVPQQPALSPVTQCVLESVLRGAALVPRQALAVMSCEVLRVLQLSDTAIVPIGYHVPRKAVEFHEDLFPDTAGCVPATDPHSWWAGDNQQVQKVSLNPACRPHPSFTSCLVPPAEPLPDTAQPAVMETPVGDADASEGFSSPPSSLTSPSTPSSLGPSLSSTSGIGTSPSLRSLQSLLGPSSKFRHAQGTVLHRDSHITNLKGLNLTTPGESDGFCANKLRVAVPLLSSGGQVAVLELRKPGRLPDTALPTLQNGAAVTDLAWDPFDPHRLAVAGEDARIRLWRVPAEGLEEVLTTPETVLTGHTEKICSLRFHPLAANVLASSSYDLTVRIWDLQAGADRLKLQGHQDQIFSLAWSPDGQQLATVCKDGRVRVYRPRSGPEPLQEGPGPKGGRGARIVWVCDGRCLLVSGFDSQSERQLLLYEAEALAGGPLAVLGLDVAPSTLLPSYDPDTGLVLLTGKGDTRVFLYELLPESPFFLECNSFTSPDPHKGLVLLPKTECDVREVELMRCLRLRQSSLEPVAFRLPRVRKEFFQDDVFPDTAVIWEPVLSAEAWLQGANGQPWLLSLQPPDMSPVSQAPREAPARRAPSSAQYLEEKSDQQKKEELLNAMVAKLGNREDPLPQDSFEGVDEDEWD
Chain of UniProt P30622 (P30622 whole entry, looked up): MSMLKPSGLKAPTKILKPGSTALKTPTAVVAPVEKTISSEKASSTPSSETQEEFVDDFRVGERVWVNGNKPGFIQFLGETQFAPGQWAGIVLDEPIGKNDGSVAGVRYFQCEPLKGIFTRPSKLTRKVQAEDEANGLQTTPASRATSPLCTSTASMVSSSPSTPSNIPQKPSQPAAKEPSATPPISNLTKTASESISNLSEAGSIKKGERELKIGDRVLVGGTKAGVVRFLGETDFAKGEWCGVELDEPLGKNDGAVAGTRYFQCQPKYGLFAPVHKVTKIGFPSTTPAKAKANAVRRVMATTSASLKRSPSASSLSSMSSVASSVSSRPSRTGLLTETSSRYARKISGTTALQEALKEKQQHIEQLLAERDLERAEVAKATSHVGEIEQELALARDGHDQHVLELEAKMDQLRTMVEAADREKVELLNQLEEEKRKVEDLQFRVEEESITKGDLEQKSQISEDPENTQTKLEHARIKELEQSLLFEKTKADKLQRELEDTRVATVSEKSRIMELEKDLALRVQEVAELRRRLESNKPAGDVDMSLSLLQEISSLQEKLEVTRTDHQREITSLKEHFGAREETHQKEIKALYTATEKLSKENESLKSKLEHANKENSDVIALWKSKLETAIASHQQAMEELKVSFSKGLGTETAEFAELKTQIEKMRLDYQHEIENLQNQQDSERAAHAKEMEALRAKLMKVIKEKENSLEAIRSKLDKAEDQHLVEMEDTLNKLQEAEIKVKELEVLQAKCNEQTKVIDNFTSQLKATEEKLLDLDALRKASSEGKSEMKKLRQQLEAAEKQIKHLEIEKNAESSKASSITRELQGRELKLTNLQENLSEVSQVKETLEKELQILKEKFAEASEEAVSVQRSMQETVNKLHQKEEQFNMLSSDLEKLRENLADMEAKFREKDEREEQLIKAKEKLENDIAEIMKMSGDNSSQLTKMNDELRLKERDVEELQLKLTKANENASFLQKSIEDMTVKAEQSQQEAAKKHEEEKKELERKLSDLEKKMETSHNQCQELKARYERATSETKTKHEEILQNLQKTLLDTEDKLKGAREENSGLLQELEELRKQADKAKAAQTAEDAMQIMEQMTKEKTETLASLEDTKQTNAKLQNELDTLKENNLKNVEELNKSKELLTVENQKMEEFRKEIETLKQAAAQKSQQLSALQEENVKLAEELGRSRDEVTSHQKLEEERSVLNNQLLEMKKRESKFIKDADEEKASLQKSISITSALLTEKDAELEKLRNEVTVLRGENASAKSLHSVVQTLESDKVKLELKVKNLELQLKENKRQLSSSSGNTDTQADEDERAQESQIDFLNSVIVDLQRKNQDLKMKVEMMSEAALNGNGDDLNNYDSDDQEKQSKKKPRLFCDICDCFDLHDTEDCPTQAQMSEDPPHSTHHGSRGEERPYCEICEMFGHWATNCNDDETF
Chain of UniProt Q9BSY9 (Q9BSY9 whole entry, looked up): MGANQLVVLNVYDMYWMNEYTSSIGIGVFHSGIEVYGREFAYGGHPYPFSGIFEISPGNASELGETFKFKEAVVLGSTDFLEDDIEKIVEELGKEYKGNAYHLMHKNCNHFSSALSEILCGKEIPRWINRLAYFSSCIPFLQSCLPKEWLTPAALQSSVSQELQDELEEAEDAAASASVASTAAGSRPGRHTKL
Chain of UniProt Q7L7V1 (Q7L7V1 whole entry, looked up): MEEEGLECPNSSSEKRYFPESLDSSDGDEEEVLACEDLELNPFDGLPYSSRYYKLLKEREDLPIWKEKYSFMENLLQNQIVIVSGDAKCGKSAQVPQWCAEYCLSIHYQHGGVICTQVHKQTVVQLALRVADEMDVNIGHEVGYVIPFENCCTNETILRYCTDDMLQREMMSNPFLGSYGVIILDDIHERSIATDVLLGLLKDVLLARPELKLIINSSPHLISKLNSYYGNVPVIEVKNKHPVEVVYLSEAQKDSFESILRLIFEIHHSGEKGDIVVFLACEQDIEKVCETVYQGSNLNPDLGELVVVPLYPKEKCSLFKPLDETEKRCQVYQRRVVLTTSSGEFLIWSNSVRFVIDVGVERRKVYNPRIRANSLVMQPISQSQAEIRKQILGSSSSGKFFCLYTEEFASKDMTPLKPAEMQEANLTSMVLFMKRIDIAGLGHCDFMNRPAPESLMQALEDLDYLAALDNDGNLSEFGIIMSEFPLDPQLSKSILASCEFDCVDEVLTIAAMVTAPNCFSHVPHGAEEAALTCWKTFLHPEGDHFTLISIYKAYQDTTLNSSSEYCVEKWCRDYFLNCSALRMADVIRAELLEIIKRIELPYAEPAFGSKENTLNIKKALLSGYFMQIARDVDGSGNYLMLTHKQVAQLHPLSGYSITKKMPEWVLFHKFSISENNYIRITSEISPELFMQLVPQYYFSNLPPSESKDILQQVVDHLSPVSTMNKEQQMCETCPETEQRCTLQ
Chain of UniProt O14810 (O14810 whole entry, looked up): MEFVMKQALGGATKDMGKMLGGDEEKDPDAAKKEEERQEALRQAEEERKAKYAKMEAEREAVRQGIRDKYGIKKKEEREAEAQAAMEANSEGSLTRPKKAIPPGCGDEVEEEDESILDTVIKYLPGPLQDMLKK
Chain of UniProt O95715 (O95715 whole entry, looked up): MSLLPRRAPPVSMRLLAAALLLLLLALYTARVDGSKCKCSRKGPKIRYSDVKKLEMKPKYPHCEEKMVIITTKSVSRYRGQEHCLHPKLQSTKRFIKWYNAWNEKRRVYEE
Chain of UniProt O96017 (O96017 whole entry, looked up): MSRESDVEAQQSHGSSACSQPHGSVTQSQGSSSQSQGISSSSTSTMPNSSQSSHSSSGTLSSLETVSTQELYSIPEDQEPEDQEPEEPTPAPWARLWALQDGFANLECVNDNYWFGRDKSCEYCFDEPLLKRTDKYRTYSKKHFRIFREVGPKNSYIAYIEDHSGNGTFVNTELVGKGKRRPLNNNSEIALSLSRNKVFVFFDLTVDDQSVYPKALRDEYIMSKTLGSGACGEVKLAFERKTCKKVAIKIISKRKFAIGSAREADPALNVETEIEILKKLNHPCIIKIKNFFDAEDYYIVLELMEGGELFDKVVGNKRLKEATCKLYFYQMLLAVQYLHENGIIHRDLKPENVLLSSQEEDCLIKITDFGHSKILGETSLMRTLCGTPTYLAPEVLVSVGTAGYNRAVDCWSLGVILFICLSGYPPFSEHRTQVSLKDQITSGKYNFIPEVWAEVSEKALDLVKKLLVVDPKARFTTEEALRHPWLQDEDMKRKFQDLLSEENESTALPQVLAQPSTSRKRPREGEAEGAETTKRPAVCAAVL
Chain of UniProt Q9BW66 (Q9BW66 whole entry, looked up): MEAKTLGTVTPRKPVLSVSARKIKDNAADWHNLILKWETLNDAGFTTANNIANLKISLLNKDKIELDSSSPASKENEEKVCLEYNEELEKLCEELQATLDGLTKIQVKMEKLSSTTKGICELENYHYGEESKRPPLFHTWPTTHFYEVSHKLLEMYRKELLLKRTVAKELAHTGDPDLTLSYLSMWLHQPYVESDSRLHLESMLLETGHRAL
Chain of UniProt Q8WXC6 (Q8WXC6 whole entry, looked up): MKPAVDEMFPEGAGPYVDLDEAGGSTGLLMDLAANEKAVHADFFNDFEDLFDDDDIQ

Target | log2 fold change (erlotinib) | log2 fold change [1] | log2 fold change [2] | log2 fold change [3] | log2 fold change [4] | log2 fold change [5] | log2 fold change [6] | log2 fold change [7] | log2 fold change (IRAK-1-4 Inhibitor I) | log2 fold change [8] | log2 fold change (ralimetinib) | log2 fold change [9] | log2 fold change [10] | log2 fold change [11] | log2 fold change [12] | log2 fold change [13] | log2 fold change [14] | log2 fold change [15] | log2 fold change [16] | log2 fold change (ibrutinib)
DCTN1 isoform 4 (UniProt Q14203) | -0.021 | -0.166 | 0.065 | -0.109 | 0.098 | 0.126 | -0.141 | 0 | 0.02 | 0.089 | 0.114 | -0.076 | 0.1 | -0.074 | -0.11 | 0.044 | 0.036 | -0.029 | – | –
CORO7 (UniProt P57737) | -0.001 | 0.01 | 0.291 | -0.089 | -0.023 | -0.047 | -0.07 | 0.064 | 0.091 | – | -0.039 | 0.06 | -0.076 | -0.202 | 0.067 | -0.229 | 0.134 | – | – | –
CLIP1 isoform 1 (UniProt P30622) | -0.025 | -0.026 | 0.019 | -0.005 | 0.005 | 0.002 | 0 | -0.012 | 0.007 | -0.005 | 0.004 | 0 | -0.008 | -0.01 | -0.016 | 0.006 | 0.003 | -0.004 | -0.018 | –
DAPK1 isoform 3 (UniProt P53355) | -0.015 | -0.17 | -0.306 | -0.274 | 0.061 | 0.181 | – | – | 0.008 | 0.35 | 0.041 | 0 | -0.077 | 0.138 | 0.017 | -0.151 | -0.026 | -0.094 | – | –
DHX32 (UniProt Q7L7V1) | -0.083 | -0.091 | 0.098 | -0.052 | 0.013 | 0.038 | -0.145 | 0.044 | 0.036 | – | 0.096 | -0.144 | -0.387 (active) | 0.016 | – | -0.023 | 0.017 | – | – | –
COPS9 (UniProt Q8WXC6) | -0.01 | – | -0.362 | – | 0.081 | – | – | – | -0.371 | -0.059 | 0.146 | -0.213 | 0.173 | – | – | – | 0.172 | -0.184 | – | –
CHEK2 (UniProt O96017) | -0.042 | -0.006 | – | 0.05 | 0.018 | 0.148 | 0.11 | -0.035 | -0.031 | -0.043 | -0.011 | 0.081 | 0.211 | 0.013 | -0.002 | -0.041 | 0.073 | 0.013 | 0.053 | 0.04
DALRD3 (UniProt Q5D0E6) | 0.034 | 0.152 | 0.05 | -0.413 | – | 0.021 | 0.031 | -0.068 | – | 0.028 | – | – | -0.024 | – | – | – | – | 0.037 | – | –
CXCL14 (UniProt O95715) | – | 0.119 | – | -0.094 | – | -0.268 | -0.444 | 0.119 | – | – | – | – | – | – | – | – | – | – | -0.09 | -0.012
COL12A1 (UniProt Q99715) | -0.016 | -0.009 | 0.01 | -0.008 | – | -0.053 | 0.059 | 0.065 | – | 0.72 | – | – | 0.024 | – | -0.224 | 1.57 (active) | – | 0.005 | – | –
DDR1 isoform 5 (UniProt Q08345) | – | – | – | – | 0.04 | – | -0.011 | -0.016 | 0.097 | – | 0.205 | 0.021 | – | -0.117 | -0.099 | 0.38 | 0.117 | – | 0.044 | 0
CSNK2A1, A0A2R8Y4D6 | – | – | – | – | – | – | – | – | – | 0.172 | – | – | – | – | – | – | – | -0.292 | – | –
CLIP1, A0A3B3ITA2 | – | 0.025 | – | 0.004 | -0.039 | -0.103 | – | – | 0.121 | – | 0.156 | -0.173 | – | – | – | 0.019 | -0.215 | – | – | –
DLGAP5 isoform 3 (UniProt Q15398) | – | – | – | – | – | – | – | – | – | – | – | – | – | – | 0.233 | – | – | – | -0.009 | -0.076
CSAD isoform 3 (UniProt Q9Y600) | -0.02 | – | 0.064 | – | 0.044 | – | – | – | -0.02 | – | -0.019 | -0.048 | 0.041 | – | – | -0.027 | -0.033 | – | -0.115 | -0.224
CIC (UniProt I3L1Q4) | – | – | – | – | – | – | – | – | – | – | – | – | – | – | – | – | – | – | -0.03 | 0.005
CHMP4A (UniProt H0YIN6) | – | – | – | – | -0.055 | – | – | – | 0.142 | -0.203 | -0.253 | -0.354 | – | – | -0.055 | 0.33 | 0.15 | -0.159 | 0.06 | -0.077
DHRS13 (UniProt Q6UX07) | 0.227 | – | -0.074 | – | 0.133 | – | – | – | -0.162 | -0.003 | 0.094 | -0.111 | -0.073 | 0.082 | -0.292 | 0.03 | -0.009 | 0.111 | -0.142 | -0.106
COL6A3 (UniProt P12111) | -0.101 | – | 0.14 | – | -0.108 | – | – | – | -0.071 | – | 0.174 | -0.132 | 0.047 | -0.066 | -0.099 | -0.021 | -0.54 (active) | – | -0.232 | -0.087
DONSON (UniProt Q9NYP3) | 0 | – | 0.051 | – | 0.06 | – | – | – | -0.021 | 0.002 | -0.033 | 0.074 | -0.022 | -0.071 | -0.037 | 0.062 | -0.096 | -0.013 | 0.014 | 0.059
CNOT2 (UniProt F8VRS8) | 0.307 | – | 0.101 | – | – | – | – | – | – | – | – | – | -0.001 | – | – | – | – | – | – | –
CPLX1 (UniProt O14810) | – | -0.059 | – | 0.062 | 0.012 | 0.114 | 0.012 | -0.048 | 0.027 | -0.071 | 0.079 | -0.139 | – | – | 0.874 (active) | – | 0.037 | 0.119 | – | –
DESI2 (UniProt Q9BSY9) | – | 0.195 | – | -0.043 | – | 0.119 | 0.002 | 0.067 | – | – | – | – | – | – | – | – | – | – | – | –
CSDE1 isoform 3 (UniProt O75534) | – | – | – | – | 0.027 | – | – | – | -0.011 | -0.331 | 0.047 | 0.019 | – | -0.112 | – | -0.009 | -0.137 | 0.031 | 0.13 | 0.051
CYP4V2 (UniProt Q6ZWL3) | -0.07 | – | 0.014 | – | 0.099 | – | – | – | 0.074 | 0.129 | 0.058 | -0.095 | -0.004 | – | -0.022 | 0.02 | 0.015 | 0.015 | 0.126 | 0.157
CSNK1G3 isoform 4 (UniProt Q9Y6M4) | – | – | – | – | – | – | – | – | – | 0.235 | – | – | – | – | – | – | – | -0.142 | – | –
CINP isoform 3 (UniProt Q9BW66) | – | 0.016 | – | 0.015 | 0.081 | -0.102 | -0.015 | -0.056 | 0.074 | -0.012 | 0.047 | -0.051 | – | 0.072 | -0.168 | 0.039 | 0.009 | -0.005 | -0.015 | 0
CNK3/IPCEF1 isoform 2 (UniProt G9CGD6) | 0.065 | -0.008 | 0.038 | -0.082 | -0.051 | 0.053 | 0.014 | -0.048 | 0.105 | – | 0.215 | -0.138 | -0.096 | – | 0.075 | – | 0 | – | – | –
